Read-out in assay [1]: Thrombomodulin, THBD (gene 7056)
In words: BSK_CASM3C_Thrombomodulin: BioMAP Diversity Plus: CASM3C Assay for Thrombomodulin Biomarker Activity (AID 2283051).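 Further: thrombomodulin protein level measured by ELISA 24 h after dosing.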 The note with it: primary human coronary artery smooth muscle cells; actives raise or lower the signal.

Read-out in assay [2]: Tissue Factor, F3 (gene 2152)
In words: BSK_CASM3C_TissueFactor: BioMAP Diversity Plus: CASM3C Assay for Tissue Factor Biomarker Activity (AID 2283052).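 Further: cell surface tissue factor protein level read by ELISA.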 The settings on record: primary human coronary artery smooth muscle cells; actives raise or lower the signal.

Read-out in assay [3]: Interferon-gamma inducible Protein 10 (IP10), CXCL10 (gene 3627)
In words: BSK_hDFCGF_IP10: BioMAP Diversity Plus: hDFCGF Assay for Interferon-gamma inducible Protein 10 (IP10) Biomarker Activity (AID 2283053). The settings on record: primary human foreskin fibroblasts; actives raise or lower the signal. Put shortly:
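Primary human foreskin fibroblasts exposed to chemicals for 24 h. IP-10 measured by ELISA; changes fitted bidirectionally against DMSO baseline.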

Read-out in assay [4]: Urokinase-type plasminogen activator receptor (uPAR), PLAUR (gene 5329)
In words: BSK_CASM3C_uPAR: BioMAP Diversity Plus: CASM3C Assay for Urokinase-type plasminogen activator receptor (uPAR) Biomarker Activity (AID 2283054).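 Further: cell-surface uPAR protein level quantified by ELISA.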 The note with it: primary human coronary artery smooth muscle cells; actives raise or lower the signal.

Read-out in assay [5]: Vascular cell adhesion molecule 1 (VCAM1), VCAM1 (gene 7412)
In words: BSK_CASM3C_VCAM1: BioMAP Diversity Plus: CASM3C Assay for Vascular cell adhesion molecule 1 (VCAM1) Biomarker Activity (AID 2283055).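 Further: VCAM-1 protein level quantified by ELISA on the cells.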 The settings on record: primary human coronary artery smooth muscle cells; actives raise or lower the signal.

Read-out in assay [6]: Collagen III, COL3A1 (gene 1281)
In words: BSK_hDFCGF_CollagenIII: BioMAP Diversity Plus: hDFCGF Assay for Collagen III Biomarker Activity (AID 2283056). The note with it: primary human foreskin fibroblasts; actives raise or lower the signal. In short, it runs like this: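 ELISA readout of Collagen III in human dermal (foreskin) fibroblasts, taken 24 h post-treatment. Gain or loss relative to DMSO vehicle fitted in both directions.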

Read-out in assay [7]: Epidermal growth factor receptor (EGFR), EGFR (gene 1956)
In words: BSK_hDFCGF_EGFR: BioMAP Diversity Plus: hDFCGF Assay for Epidermal growth factor receptor (EGFR) Biomarker Activity (AID 2283057). The settings on record: primary human foreskin fibroblasts; actives raise or lower the signal. Put shortly:
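Primary human foreskin fibroblasts (hDFCGF system), sampled 24 h after dosing; EGFR quantified by ELISA. Bidirectional fit relative to DMSO baseline; SRB total-protein staining in parallel cultures for cytotoxicity.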

Read-out in assay [8]: Interleukin-8 (IL8), CXCL8 (gene 3576)
In words: BSK_hDFCGF_IL8: BioMAP Diversity Plus: hDFCGF Assay for Interleukin-8 (IL8) Biomarker Activity (AID 2283058). The settings on record: primary human foreskin fibroblasts; actives raise or lower the signal. In short, it runs like this: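 IL-8 levels read by ELISA at 24 hours after dosing human skin fibroblast cultures. Parallel SRB staining assessed overt cytotoxicity, and gain or loss of signal was fitted against DMSO control.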

Read-out in assay [9]: Macrophage colony-stimulating factor (MCSF), CSF1 (gene 1435)
In words: BSK_hDFCGF_MCSF: BioMAP Diversity Plus: hDFCGF Assay for Macrophage colony-stimulating factor (MCSF) Biomarker Activity (AID 2283060). The note with it: primary human foreskin fibroblasts; actives raise or lower the signal. In short, it runs like this:
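M-CSF levels read by ELISA at 24 h post-dosing in human skin fibroblasts. Parallel cultures stained with SRB assessed cytotoxicity at the same time point; response fitted in both directions against the DMSO baseline.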

Assay [10] in a line: BSK_hDFCGF_SRB: Viability Assessment in the BioMAP Diversity Plus: hDFCGF Assay (AID 2283061).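 Further: cells exposed to compound for 24 h before the read.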 The note with it: primary human foreskin fibroblasts. In short, it runs like this:
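Viability was read as total protein: after 10% TCA fixation, wells were stained with 0.1% sulforhodamine B and read at 560 nm. Primary human foreskin fibroblasts were dosed for 24 h, with bidirectional fitting versus DMSO.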

Read-out in assay [11]: Monokine induced gamma interferon (MIG), CXCL9 (gene 4283)
In words: BSK_hDFCGF_MIG: BioMAP Diversity Plus: hDFCGF Assay for Monokine induced gamma interferon (MIG) Biomarker Activity (AID 2283063). The note with it: primary human foreskin fibroblasts; actives raise or lower the signal. In short, it runs like this: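 Human primary foreskin fibroblasts in the hDFCGF system, exposed to test chemical for 24 h; MIG measured by ELISA. Bidirectional curve fitting against DMSO negative control as activity baseline.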

Read-out in assay [12]: Matrix Metallopeptidase 1 (MMP1), MMP1 (gene 4312)
In words: BSK_hDFCGF_MMP1: BioMAP Diversity Plus: hDFCGF Assay for Matrix Metallopeptidase 1 (MMP1) Biomarker Activity (AID 2283064). The settings on record: primary human foreskin fibroblasts; actives raise or lower the signal. Put shortly: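 Primary human foreskin fibroblasts exposed to chemicals for 24 h; MMP1 measured by ELISA. Cytotoxicity tracked by SRB staining in parallel cultures; bidirectional fit relative to DMSO.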

Read-out in assay [13]: Vascular cell adhesion molecule 1 (VCAM1), VCAM1 (gene 7412)
In words: BSK_hDFCGF_VCAM1: BioMAP Diversity Plus: hDFCGF Assay for Vascular cell adhesion molecule 1 (VCAM1) Biomarker Activity (AID 2283065).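 On AC50: VCAM-1 protein level quantified by ELISA after 24 h chemical exposure.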 The note with it: primary human foreskin fibroblasts; actives raise or lower the signal. In short, it runs like this:
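ELISA readout of VCAM-1 on human dermal fibroblast primary cultures, 24 h after chemical exposure. Gain or loss of signal fitted in both directions against DMSO baseline.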

Read-out in assay [14]: Plasminogen activator inhibitor-1 (PAI1), SERPINE1 (gene 5054)
In words: BSK_hDFCGF_PAI1: BioMAP Diversity Plus: hDFCGF Assay for Plasminogen activator inhibitor-1 (PAI1) Biomarker Activity (AID 2283066). The settings on record: primary human foreskin fibroblasts; actives raise or lower the signal. In short, it runs like this:
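Human foreskin fibroblast primary cells, 24 h chemical exposure; PAI-1 measured by ELISA. Bidirectional fitting relative to DMSO; parallel cultures stained with SRB for total protein to flag overt cytotoxicity.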

Read-out in assay [15]: Intercellular Adhesion Molecule 1 (ICAM1), ICAM1 (gene 3383)
In words: BSK_KF3CT_ICAM1: BioMAP Diversity Plus: KF3CT Assay for Intercellular Adhesion Molecule 1 (ICAM1) Biomarker Activity (AID 2283067). The note with it: primary human keratinocytes with fibroblasts; actives raise or lower the signal. In short, it runs like this: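 Cell-surface ICAM-1 was measured by ELISA 24 h after dosing primary human skin keratinocytes co-cultured with fibroblasts. Parallel SRB staining tracked overt cytotoxicity. Gain or loss of signal was fitted relative to DMSO.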

Read-out in assay [16]: Interferon-gamma inducible Protein 10 (IP10), CXCL10 (gene 3627)
In words: BSK_KF3CT_IP10: BioMAP Diversity Plus: KF3CT Assay for Interferon-gamma inducible Protein 10 (IP10) Biomarker Activity (AID 2283068). The settings on record: primary human keratinocytes with fibroblasts; actives raise or lower the signal. Put shortly:
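KF3CT co-culture (keratinocytes + foreskin fibroblasts), 24 h compound, IP-10 by ELISA; bidirectional fit vs DMSO baseline.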

Assay [17] is described as follows: BSK_KF3CT_SRB: Viability Assessment in the BioMAP Diversity Plus: KF3CT Assay (AID 2283069).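 Further: total protein by sulforhodamine B staining as a cytotoxicity measure; read 24 h after compound addition.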 The note with it: primary human keratinocytes with fibroblasts. Put shortly:
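Human keratinocyte and foreskin fibroblast co-culture exposed to chemical for 24 h. Total protein measured in parallel cultures by 0.1% sulforhodamine B staining after 10% TCA fixation, read at 560 nm; bidirectional fit relative to DMSO.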

Read-out in assay [18]: Interleukin-1 alpha (IL1a), IL1A (gene 3552)
In words: BSK_KF3CT_IL1a: BioMAP Diversity Plus: KF3CT Assay for Interleukin-1 alpha (IL1a) Biomarker Activity (AID 2283070). The settings on record: primary human keratinocytes with fibroblasts; actives raise or lower the signal. Put shortly:
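Primary human keratinocyte plus foreskin fibroblast co-culture, dosed and measured at 24 h in 96-well plates. IL-1a level quantified by ELISA; bidirectional fit relative to DMSO.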

Read-out in assay [19]: TIMP metallopeptidase inhibitor 1 (TIMP1), TIMP1 (gene 7076)
In words: BSK_hDFCGF_TIMP1: BioMAP Diversity Plus: hDFCGF Assay for TIMP metallopeptidase inhibitor 1 (TIMP1) Biomarker Activity (AID 2283062). The note with it: primary human foreskin fibroblasts; actives raise or lower the signal. In short, it runs like this:
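TIMP-1 measured by ELISA 24 h after chemical dosing of primary human skin fibroblasts, with gain or loss fitted relative to DMSO. Parallel SRB staining (560 nm) monitored overt cytotoxicity.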

Active and inactive are the calls of the source. How the source made its calls: active means hit-call score of the fitted dose curve at least 0.9, where 1 is the maximum; inactive means score below 0.9.

One may read the AC50 as the midpoint of the concentration-response curve, whichever way the signal moves. For `CCCCC(CC)COP(=O)(Oc1ccccc1)Oc1ccccc1` (centres undefined), the outcome in [1], in [2], in [4], in assay [5], in assay [7] and in assay [15] was inactive. Further, the outcome in assay [16] was inactive. Besides, the concentration at half-maximal activity (AC50) is 4.03 µM (active) in [3]; 2.39 µM (active) in assay [6]; 11.9 µM (active) in assay [8]; 6.1 µM (active) in assay [9]; 4.47 µM (active) in [10]; 11 µM (active) in [11]. Also, the AC50 is 6.33 µM (active) in assay [12]; 1.69 µM (active) in assay [13]; 6.48 µM (active) in assay [14]; 20 µM (active) in assay [17]; 5.46 µM (active) in [18].
`CC(Cc1ccc(OCC(=O)O)cc1)NCC(O)c1csc(C(F)(F)F)n1` (centres undefined): the result in assay [1], in assay [2], in assay [3], in [4], in assay [5] and in assay [6] was inactive. The result in assay [7], in assay [8], in [9], in assay [11], in assay [12] and in [13] was inactive. In addition, the result in assay [14], in assay [15], in [16], in assay [17] and in assay [18] was inactive.
For the molecule `CCOP(=S)(S)OCC`, the outcome in [1], in assay [2], in assay [3], in [4], in assay [5] and in assay [6] was inactive. Besides, the outcome in assay [7], in [8], in assay [9], in [11], in assay [12] and in assay [13] was inactive. In addition, the result in assay [14], in assay [15], in assay [16], in [17] and in assay [18] was inactive.
In the case of `ClC(Cl)c1ccccc1`, the outcome in assay [1], in [2], in assay [3], in [4], in [5] and in assay [6] was inactive. Moreover, the outcome in [7], in assay [8], in assay [9], in assay [11], in assay [12] and in assay [13] was inactive. In addition, the result in assay [14], in assay [15], in [16], in assay [17] and in assay [18] was inactive.
Regarding `FC(F)(F)C(F)(C(F)(F)F)C(F)(F)C(F)(F)CC1CO1` (centres undefined), the result in assay [1], in assay [2], in [3], in assay [4], in [5] and in assay [6] was inactive. Moreover, the result in assay [7], in [8], in assay [9], in assay [11], in assay [12] and in [13] was inactive. The result in assay [14], in assay [15], in assay [16], in [17] and in assay [18] was inactive.
As to `O=P(Oc1ccccc1)(Oc1ccccc1)Oc1ccccc1`, the AC50 was 29.6 µM (active) in assay [1], 8.45 µM (active) in assay [6], 10.9 µM (active) in [9] and 20 µM (active) in [14]. For the same molecule, the outcome in [2], in assay [3], in [4], in assay [5], in assay [7] and in [8] was inactive. Besides, the result in assay [19], in assay [11], in assay [12], in assay [13], in assay [15] and in [16] was inactive. Further, the outcome in [17] and in assay [18] was inactive.
Consider `CCCCN(CCCC)SN(C)C(=O)Oc1cccc2c1OC(C)(C)C2`, for which the AC50 in assay [1] was 29.1 µM (active); in assay [3], 8.12 µM (active); in [5] it was 13.4 µM (active); in assay [6], 5.49 µM (active); in assay [8], 16.2 µM (active); in [9], 7.15 µM (active). Besides, the AC50 in [11] was 13.2 µM (active); in assay [12], 12.4 µM (active); in [13], 5.54 µM (active); in assay [14], 8.57 µM (active). The result in assay [2], in assay [4], in assay [7], in [15], in assay [16] and in [17] was inactive. For the same molecule, the outcome in assay [18] was inactive.
`O=P(OCC(Br)CBr)(OCC(Br)CBr)OCC(Br)CBr` (centres undefined): the result in assay [1], in assay [2], in assay [3], in assay [4], in assay [5] and in assay [6] was inactive. Moreover, the outcome in [7], in assay [8], in [9], in assay [19], in assay [11] and in [12] was inactive. Moreover, the result in assay [13], in [14], in assay [15], in [17] and in assay [18] was inactive. Moreover, the AC50 in assay [16] is 26.2 µM (active).

(Values after PubChem BioAssay (EPA / NIEHS).)
